Measurements published in PubChem BioAssay (Tox21).
Records with an inconclusive call do not appear. More than one record can exist for a structure, and the calls need not agree. Active and inactive are the calls of the source. Calls come from the whole dose curve; as a rule, active = well fitted curve in the direction sought with a large enough effect in the repeat runs; inconclusive = weak or mixed curves; inactive = no such curve, though single readings can be large; an effect the other way counts as inactive or inconclusive.

How the values were obtained:
[1] = Caspase-3/7 induction in CHO-K1 cells by small molecules, qHTS cell viability counter screen (AID 1346979); note: nearly all actives have a fitted effect of over 35% in size
How it was run: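 CHO-K1 wt, 1,500 cells/well; 5hr pre-incubation 37C/5% CO2; compound pin transfer (DMSO); 16hr exposure; CellTiter-Fluor added, 1hr, fluorescence read.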

[2] = molecular target: Nuclear receptor subfamily 1 group I member 2 (Homo sapiens) (UniProt O75469); experiment: Human pregnane X receptor (PXR) small molecule agonists, qHTS assay (AID 1346982); note: nearly all actives have a fitted effect of over 35% in size; for activation: % is set by controls: 0 for no effect and ±100 for the full control effect
Sequence of Nuclear receptor subfamily 1 group I member 2 (Homo sapiens) (O75469 whole entry, looked up): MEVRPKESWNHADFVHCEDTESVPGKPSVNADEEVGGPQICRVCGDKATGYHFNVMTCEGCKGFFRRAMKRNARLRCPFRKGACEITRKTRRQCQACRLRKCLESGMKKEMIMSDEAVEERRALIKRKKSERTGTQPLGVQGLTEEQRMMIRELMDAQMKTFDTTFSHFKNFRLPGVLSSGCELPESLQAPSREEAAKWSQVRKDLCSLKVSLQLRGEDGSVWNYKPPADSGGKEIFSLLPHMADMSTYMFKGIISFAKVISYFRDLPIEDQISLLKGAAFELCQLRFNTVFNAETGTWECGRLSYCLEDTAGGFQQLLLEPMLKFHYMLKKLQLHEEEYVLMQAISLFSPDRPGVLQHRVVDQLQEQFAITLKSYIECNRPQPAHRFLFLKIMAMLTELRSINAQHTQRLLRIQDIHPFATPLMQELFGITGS
How it was run: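 Agonist mode qHTS: PXR-Luc HepG2 cells plated 5 hr before DMSO-dissolved compounds were pinned in, cultured 24 hr at 37 C, 5% CO2; ONE-Glo luminescence readout.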

[3] = molecular target: Cytochrome P450 2D6 (Homo sapiens) (UniProt P10635); experiment: Cytochrome P450 Family 2 Subfamily D Member 6 (CYP2D6) small molecule antagonists: luciferase reporter qHTS assay (AID 1671196); note: nearly all actives have a fitted effect of over 50% in size
Sequence of Cytochrome P450 2D6 (Homo sapiens) (P10635 whole entry, looked up): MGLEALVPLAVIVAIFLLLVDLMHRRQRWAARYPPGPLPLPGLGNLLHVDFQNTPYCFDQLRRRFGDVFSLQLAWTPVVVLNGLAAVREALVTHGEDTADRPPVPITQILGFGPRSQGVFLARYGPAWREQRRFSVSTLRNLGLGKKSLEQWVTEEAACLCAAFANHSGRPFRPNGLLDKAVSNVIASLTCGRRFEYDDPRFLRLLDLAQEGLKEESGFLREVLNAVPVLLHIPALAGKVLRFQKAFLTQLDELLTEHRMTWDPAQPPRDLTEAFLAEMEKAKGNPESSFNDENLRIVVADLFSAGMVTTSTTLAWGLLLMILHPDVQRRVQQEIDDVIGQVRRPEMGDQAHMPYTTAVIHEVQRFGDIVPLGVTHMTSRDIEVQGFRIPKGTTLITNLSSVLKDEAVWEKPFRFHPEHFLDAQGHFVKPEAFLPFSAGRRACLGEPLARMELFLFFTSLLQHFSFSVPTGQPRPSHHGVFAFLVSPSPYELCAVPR
How it was run: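 P450-Glo format: CYP2D6 converts a proluciferin substrate to luciferin in an NADPH-driven reaction lasting 1 h at room temperature. Light output, proportional to CYP2D6 activity, reflects interference by test chemicals.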

[4] = molecular target: Cytochrome P450 2C19 (Homo sapiens) (UniProt P33261); experiment: Cytochrome P450 Family 2 Subfamily C Member 19 (CYP2C19) small molecule antagonists: luciferase reporter qHTS assay (AID 1671197); note: nearly all actives have a fitted effect of over 65% in size
Sequence of Cytochrome P450 2C19 (Homo sapiens) (P33261 whole entry, looked up): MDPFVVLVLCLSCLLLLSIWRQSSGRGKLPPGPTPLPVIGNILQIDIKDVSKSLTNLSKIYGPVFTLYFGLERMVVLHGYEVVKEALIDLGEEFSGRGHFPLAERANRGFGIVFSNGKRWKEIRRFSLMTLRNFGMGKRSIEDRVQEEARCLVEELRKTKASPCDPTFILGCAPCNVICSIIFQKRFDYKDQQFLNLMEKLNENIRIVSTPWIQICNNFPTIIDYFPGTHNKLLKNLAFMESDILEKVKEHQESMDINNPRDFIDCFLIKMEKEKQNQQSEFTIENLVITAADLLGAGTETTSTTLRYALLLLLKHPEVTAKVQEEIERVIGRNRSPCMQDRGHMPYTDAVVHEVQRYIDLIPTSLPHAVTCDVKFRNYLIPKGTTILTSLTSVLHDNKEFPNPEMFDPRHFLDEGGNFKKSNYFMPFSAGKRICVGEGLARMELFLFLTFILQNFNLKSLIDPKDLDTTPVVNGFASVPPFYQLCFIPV
How it was run: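 Luminescent readout of CYP2C19 activity: luciferin product detected 20 min after adding detection reagent. Before that, compound and enzyme-substrate mix preincubated 10 min at room temperature; NADPH-regenerating system started a 1 h, 37C reaction. Ketoconazole as positive control.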

[5] = Caspase-3/7 induction in CHO-K1 cells by small molecules, qHTS assay (AID 1346980); note: nearly all actives have a fitted effect of over 15% in size
How it was run: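 Wild-type cells were seeded at 1,500 per well and settled 5 hr at 37 C, 5% CO2, then exposed to DMSO-dissolved compounds for 17 hr. Caspase-Glo 3/7 reagent was added, and luminescence was read after 30min at room temperature.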

[6] = molecular target: Voltage-gated inwardly rectifying potassium channel KCNH2 (Homo sapiens) (UniProt Q12809); experiment: Human Ether-a-go-go-Related Gene (hERG) channel small molecule antagonists: fluorescence cell-based qHTS assay (AID 1671200); note: nearly all actives have a fitted effect of over 50% in size
Sequence of Voltage-gated inwardly rectifying potassium channel KCNH2 (Homo sapiens) (Q12809 whole entry, looked up): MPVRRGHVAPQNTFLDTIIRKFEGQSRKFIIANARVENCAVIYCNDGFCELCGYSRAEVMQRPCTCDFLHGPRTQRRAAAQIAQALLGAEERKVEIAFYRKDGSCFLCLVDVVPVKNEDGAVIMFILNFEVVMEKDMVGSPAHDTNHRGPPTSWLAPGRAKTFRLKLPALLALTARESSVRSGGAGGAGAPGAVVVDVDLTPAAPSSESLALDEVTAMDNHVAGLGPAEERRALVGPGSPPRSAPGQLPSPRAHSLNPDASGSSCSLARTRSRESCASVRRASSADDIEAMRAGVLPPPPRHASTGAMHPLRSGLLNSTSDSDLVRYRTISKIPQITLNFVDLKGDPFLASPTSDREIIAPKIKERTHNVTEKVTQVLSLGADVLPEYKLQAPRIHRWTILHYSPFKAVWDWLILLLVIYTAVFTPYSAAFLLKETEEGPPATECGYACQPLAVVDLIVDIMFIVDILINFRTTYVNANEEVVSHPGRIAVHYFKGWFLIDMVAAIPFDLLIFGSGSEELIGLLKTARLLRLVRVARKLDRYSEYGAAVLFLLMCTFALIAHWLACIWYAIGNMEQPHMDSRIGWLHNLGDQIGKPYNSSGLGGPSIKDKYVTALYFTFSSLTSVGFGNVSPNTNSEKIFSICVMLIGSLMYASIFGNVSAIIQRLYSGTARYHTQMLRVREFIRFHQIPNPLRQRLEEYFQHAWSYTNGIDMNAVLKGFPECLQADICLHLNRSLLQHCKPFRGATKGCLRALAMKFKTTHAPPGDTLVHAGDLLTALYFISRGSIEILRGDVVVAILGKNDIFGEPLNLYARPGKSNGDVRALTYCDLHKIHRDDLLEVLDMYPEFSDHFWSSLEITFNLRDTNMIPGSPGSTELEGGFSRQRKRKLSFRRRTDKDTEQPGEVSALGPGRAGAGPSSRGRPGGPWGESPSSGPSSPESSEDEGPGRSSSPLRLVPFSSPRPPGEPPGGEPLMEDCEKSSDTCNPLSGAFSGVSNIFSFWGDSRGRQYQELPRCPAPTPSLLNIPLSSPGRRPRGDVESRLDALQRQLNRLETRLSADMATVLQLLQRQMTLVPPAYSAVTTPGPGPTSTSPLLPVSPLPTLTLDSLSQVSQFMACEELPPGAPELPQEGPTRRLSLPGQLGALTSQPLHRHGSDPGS
How it was run: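 Read-out: thallium influx as a surrogate for potassium, tracked as fluorescence (480 nm ex/540 nm em) every second for 2 min after Stimulus Buffer addition in dye-loaded hERG-U2OS cells.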

[7] = Caspase-3/7 induction in HepG2 cells by small molecules, qHTS assay (AID 1346978); note: nearly all actives have a fitted effect of over 15% in size
How it was run: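 Wild-type HepG2 cells (2,000/well) were settled 5 h at 37 C, 5% CO2, then exposed to compounds in DMSO for 17 h. Caspase-3/7 activity was read by luminescence 30 min after adding Caspase-Glo 3/7 reagent at room temperature.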

[8] = molecular target: Nuclear receptor subfamily 1 group I member 2 (Homo sapiens) (UniProt O75469); experiment: CYP3A4 induction through human pregnane X receptor (PXR) by small molecules, qHTS assay (AID 1346984); note: nearly all actives have a fitted effect of over 40% in size; for activation: % is set by controls: 0 for no effect and ±100 for the full control effect
How it was run: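 Steps: seed DPX-2 cells, 5 hr at 37C; pin-transfer compounds; 24 hr at 37C; add Luciferin-IPA (3uM final), 3 hr at 37C; add One-Glo, 30 min RT; read luminescence.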

[9] = molecular target: Nuclear receptor subfamily 1 group I member 2 (Homo sapiens) (UniProt O75469); experiment: Human pregnane X receptor (PXR) activation by small molecules, qHTS assay (AID 1346985); note: nearly all actives have a fitted effect of over 40% in size; for activation: % is set by controls: 0 for no effect and ±100 for the full control effect
How it was run: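 DPX-2 cells (HepG2 co-transfected with a PXR response element and a CYP3A4-promoter luciferase construct) were seeded at 2,000 per well, rested 5 hr at 37C, then exposed to DMSO-dissolved compounds for 24 hr. Activation was read as luciferase luminescence.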

[10] = molecular target: Cytochrome P450 2C9 (Homo sapiens) (UniProt P11712); experiment: Cytochrome P450 Family 2 Subfamily C Member 9 (CYP2C9) small molecule antagonists: luciferase reporter qHTS assay (AID 1671198); note: nearly all actives have a fitted effect of over 50% in size
Sequence of Cytochrome P450 2C9 (Homo sapiens) (P11712 whole entry, looked up): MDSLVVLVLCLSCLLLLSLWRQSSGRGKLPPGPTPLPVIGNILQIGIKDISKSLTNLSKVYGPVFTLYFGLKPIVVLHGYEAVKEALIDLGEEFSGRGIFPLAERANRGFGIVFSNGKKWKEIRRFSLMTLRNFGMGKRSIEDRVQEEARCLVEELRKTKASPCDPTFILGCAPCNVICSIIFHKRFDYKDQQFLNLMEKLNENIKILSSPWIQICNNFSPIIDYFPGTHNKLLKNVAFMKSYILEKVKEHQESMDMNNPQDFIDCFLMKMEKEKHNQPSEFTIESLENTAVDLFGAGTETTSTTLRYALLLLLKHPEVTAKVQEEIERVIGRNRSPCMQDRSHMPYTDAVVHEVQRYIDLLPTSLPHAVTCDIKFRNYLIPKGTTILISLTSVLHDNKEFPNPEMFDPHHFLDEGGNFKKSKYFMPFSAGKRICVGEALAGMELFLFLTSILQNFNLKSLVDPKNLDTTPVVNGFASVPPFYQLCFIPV
How it was run: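 CYP2C9 activity was measured with a P450-Glo proluciferin substrate. Enzyme–substrate mix was held with compound for 10 min at room temperature, then NADPH regeneration solution was added for 1 h at 37C. Luciferin product was read as luminescence.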

[11] = molecular target: Cytochrome P450 1A2 (Homo sapiens) (UniProt P05177); experiment: Cytochrome P450 Family 1 Subfamily A Member 2 (CYP1A2) small molecule antagonists: luciferase reporter qHTS assay (AID 1671199); note: nearly all actives have a fitted effect of over 50% in size
Sequence of Cytochrome P450 1A2 (Homo sapiens) (P05177 whole entry, looked up): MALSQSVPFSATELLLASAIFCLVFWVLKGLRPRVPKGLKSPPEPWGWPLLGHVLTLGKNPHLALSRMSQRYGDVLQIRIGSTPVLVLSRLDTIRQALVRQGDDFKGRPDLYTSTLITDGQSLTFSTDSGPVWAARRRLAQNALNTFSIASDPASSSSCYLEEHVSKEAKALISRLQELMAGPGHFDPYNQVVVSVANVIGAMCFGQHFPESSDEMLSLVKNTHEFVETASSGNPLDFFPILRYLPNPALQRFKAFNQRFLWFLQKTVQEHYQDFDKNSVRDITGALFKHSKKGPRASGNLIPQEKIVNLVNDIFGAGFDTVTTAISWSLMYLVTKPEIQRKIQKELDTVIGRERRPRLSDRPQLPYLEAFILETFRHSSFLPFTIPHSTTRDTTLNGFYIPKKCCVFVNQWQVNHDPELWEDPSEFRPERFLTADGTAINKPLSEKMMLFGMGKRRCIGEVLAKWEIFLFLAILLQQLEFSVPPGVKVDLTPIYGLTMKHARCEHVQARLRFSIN
How it was run: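 Inhibition of CYP1A2 conversion of proluciferin to luciferin, detected by luminescence. Reaction run 1 h at room temperature with NADPH regeneration after brief compound preincubation.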

[12] = molecular target: Nuclear receptor subfamily 1 group I member 2 (Rattus norvegicus) (UniProt Q9R1A7); experiment: Rat pregnane X receptor (rPXR) activation by small molecules, qHTS assay (AID 1346983); conditions: rPXR luciferase reporter cells, One-Glo luminescence, 24 h; max activation: stronger effect = higher value; note: nearly all actives have a fitted effect of over 20% in size; for max activation: % is set by controls: 0 for no effect and ±100 for the full control effect
Sequence of Nuclear receptor subfamily 1 group I member 2 (Rattus norvegicus) (Q9R1A7 whole entry, looked up): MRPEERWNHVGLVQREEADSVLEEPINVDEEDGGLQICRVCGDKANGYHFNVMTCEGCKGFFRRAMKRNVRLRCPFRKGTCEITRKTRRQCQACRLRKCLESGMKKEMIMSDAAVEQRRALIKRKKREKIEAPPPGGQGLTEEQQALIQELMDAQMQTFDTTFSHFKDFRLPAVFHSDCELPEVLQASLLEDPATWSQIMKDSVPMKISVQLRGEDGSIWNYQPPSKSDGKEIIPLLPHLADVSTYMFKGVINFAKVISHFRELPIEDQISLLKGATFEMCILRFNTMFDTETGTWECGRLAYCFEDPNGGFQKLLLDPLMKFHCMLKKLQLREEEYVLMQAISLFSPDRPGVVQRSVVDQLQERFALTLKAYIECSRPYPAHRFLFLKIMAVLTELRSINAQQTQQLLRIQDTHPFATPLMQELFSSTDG
How it was run: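 Cell-based rPXR luciferase reporter assay, 2,000 cells per well, rested 5hr at 37 C before compound addition in DMSO, then 24 hr at 37 C. One-Glo reagent was added and luminescence read after 30 min at room temperature.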

[13] = molecular target: Cytochrome P450 3A4 (Homo sapiens) (UniProt P08684); experiment: Cytochrome P450 Family 3 Subfamily A Member 4 (CYP3A4) small molecule antagonists: luciferase reporter qHTS assay (AID 1671201); note: nearly all actives have a fitted effect of over 50% in size
Sequence of Cytochrome P450 3A4 (Homo sapiens) (P08684 whole entry, looked up): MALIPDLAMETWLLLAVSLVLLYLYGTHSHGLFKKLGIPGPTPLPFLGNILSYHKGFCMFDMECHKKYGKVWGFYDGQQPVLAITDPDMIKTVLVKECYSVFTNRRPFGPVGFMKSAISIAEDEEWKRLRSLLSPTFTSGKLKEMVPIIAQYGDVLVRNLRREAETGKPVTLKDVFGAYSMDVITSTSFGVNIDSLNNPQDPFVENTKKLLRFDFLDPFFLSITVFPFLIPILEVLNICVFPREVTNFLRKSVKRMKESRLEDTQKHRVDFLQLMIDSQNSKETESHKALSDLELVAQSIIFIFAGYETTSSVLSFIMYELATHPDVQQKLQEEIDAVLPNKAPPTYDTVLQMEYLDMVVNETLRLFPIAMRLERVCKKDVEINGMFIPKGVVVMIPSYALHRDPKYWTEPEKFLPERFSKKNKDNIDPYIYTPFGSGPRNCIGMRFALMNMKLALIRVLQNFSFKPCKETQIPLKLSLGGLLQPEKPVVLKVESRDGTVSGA
How it was run: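 Luminescent readout (RLU) proportional to CYP3A4 activity, from luciferin generated off a proluciferin substrate. Enzyme–substrate mix plus compound 10 min at room temp, NADPH regeneration 1 h, detection reagent 20 min.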
Potency is the fitted concentration of half-maximal effect.

S=c1[nH]c2ccccc2s1
active: Potency [1] 64.8 µM | Potency [2] 30.6 µM | Potency [3] 39.9 µM | Potency [4] 11.2 µM

CCOc1nc2cccc(C(=O)OC(C)OC(=O)OC3CCCCC3)c2n1Cc1ccc(-c2ccccc2-c2nn[nH]n2)cc1 (centres undefined)
active: Potency [1] 34.3 µM | Potency [5] 43.2 µM | Potency [2] 24.3 µM
inactive: Potency [6]

N/C(=N\N=C\c1ccc(Cl)cc1)N/N=C/c1ccc(Cl)cc1
inactive: Potency [7] | Potency [5] | Potency [8] | Potency [9]
active: Potency [2] 11.9 µM | Potency [4] 2.19 µM | Potency [10] 13.8 µM | Potency [11] 3.63 µM | Potency [6] 2.39 µM

C[C@@H]1C[C@H]2[C@@H]3CCC4=CC(=O)C=C[C@]4(C)[C@@]3(Cl)[C@@H](O)C[C@]2(C)[C@@]1(OC(=O)c1ccco1)C(=O)CCl
inactive: Potency [8] | Potency [11] | Potency [6]
active: Potency [1] 23.7 µM | Potency [2] 26.6 µM | Potency [12] 2 µM | Potency [9] 4.47 µM | Potency [3] 3.89 µM | Potency [4] 9.77 µM | Potency [10] 8.71 µM

Cc1[nH]cnc1C[C@H]1CCc2c(C)c3ccccc3n2C1=O
active: Potency [2] 59.6 µM | Potency [3] 4.37 µM | Potency [4] 1.95 µM | Potency [10] 0.49 µM | Potency [11] 1.74 µM | Potency [6] 5.36 µM
inactive: Potency [5]

NC(=NCCCCCCN=C(N)/N=C(\N)Nc1ccc(Cl)cc1)/N=C(\N)Nc1ccc(Cl)cc1
2.41 µM (active) and inactive: Potency [2]
active: Potency [4] 22.3 µM [middle of 5 runs] | Potency [10] 25.1 µM [middle of 5 runs]
inactive: Potency [7] | Potency [5]

Cc1cc(O)c(C(C)(C)C)cc1C(C)(C)C
active: Potency [7] 61.1 µM | Potency [4] 17.8 µM | Potency [11] 35.6 µM | Potency [13] 31.7 µM

OCCN(CCO)c1nc(N2CCCCC2)c2nc(N(CCO)CCO)nc(N3CCCCC3)c2n1
inactive: Potency [7] | Potency [5] | Potency [6]
active: Potency [3] 9.77 µM

CCOc1ccc2nc3cc(N)ccc3c(N)c2c1
active: Potency [3] 15.5 µM | Potency [11] 0.871 µM
inactive: Potency [7] | Potency [5] | Potency [2] | Potency [8] | Potency [9] | Potency [4] | Potency [10] | Potency [6] | Potency [13]

CSc1ccc2c(c1)C(N1CCN(C)CC1)Cc1ccccc1S2 (centres undefined)
active: Potency [1] 29.8 µM | Potency [8] 25.1 µM | Potency [3] 1.74 µM | Potency [4] 34.7 µM | Potency [6] 1.07 µM
inactive: Potency [5] | Potency [2] | max activation [12] -6.14% | Potency [11]

CCN(CC)CCCC(C)Nc1c2ccc(Cl)cc2nc2ccc(OC)cc12 (centres undefined)
active: Potency [7] 29.8 µM | Potency [2] 5.96 µM
inactive: Potency [8] | Potency [9] | Potency [4] | Potency [6] | Potency [13]
